# Rows were chosen to be rich in hits. Some 4.5% of all compounds tested hit in one or more screens of this group.
# Mdm2 MdmX PPI – disrupts the human Mdm2-MdmX interaction; SaOS-2 split-luciferase Mdm2/MdmX complementation, luminescence; inhibition, % at 8 µM; hit rate 3% among 330,000; AID 485346;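 active = inhibition of at least 50% at 8 µM in the primary screen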
# Gli-Sufu block – antagonists of Gli-Sufu signaling; hit rate 0.74% among 340,000; AID 588413; inhibition, % at 5 µM; Sufu-KO-LIGHT fibroblasts, Gli luciferase reporter luminescence;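 active = inhibition above about 55%, limit read from the data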;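 note: 0% = DMSO-treated cells and 100% = wells with medium but no cells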
# CSC inhib – cancer stem cell inhibition. cancer stem cell-like cells viability, luminescence. inhibition, % at 7.5 µM. hit rate 1.1% among 300,000; in the data active = inhibition above about 75%; tested in HMLE shEcad cells
# Jurkat NFkB inh – lowers PMA/ionomycin-induced NF-kB signal in Jurkat cells | hit rate 0.53% among 330,000 | PMA/ionomycin-induced NF-kB luciferase reporter, luminescence | AID 435003 | inhibition, % at 4 µM; in the data active = inhibition above about 50%
# 697 NFkB inh – lowers PMA/ionomycin-induced NF-kB signal in 697 B cells | inhibition, % at 4 µM | AID 435022 | hit rate 0.33% among 330,000 | 697 B-cell NF-kB luciferase reporter, 16 h; in the data active = inhibition above about 35%
# aSyn 5UTR inh – MLPCN primary screen, SNCA 5' untranslated region. alpha-synuclein 5'UTR reporter, inhibitor activity. inhibition, % (tested at 7.5 µM). hit rate 0.82% among 300,000. AID 1813; in the data active = inhibition above about 60%;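 note: H4 neuroglioblastoma cells stably carrying SNCA 5'UTR luciferase fusion; 0% = DMSO wells and 100% = positive control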
# 697 NFkB conf – lowers PMA/ionomycin-induced NF-kB signal in 697 B cells. hit rate 35% among 2,000. shares compounds with 697 NFkB inh. inhibition, % at 4 µM. 697 B-cell NF-kB luciferase, 16 h. AID 449746; in the data active = inhibition mostly above about 28%, no sharp cut-off; inactive = mostly below about 22%
# Mdm2 MdmX conf – human Mdm2/MdmX binding inhibition, confirmed; shares compounds with Mdm2 MdmX PPI; hit rate 55% among 10,000; inhibition, % at 8 µM; luminescent assay; in the data active = inhibition above about 40%
# FLuc counter – inhibits full-length luciferase, flagging false Mdm2/MdmX hits; SaOS-2 full-length luciferase counterscreen, luminescence; shares compounds with Mdm2 MdmX PPI; inhibition, % at 8 µM; hit rate 77% among 6,200;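 active = mean inhibition at 8 µM reaching about 37%, which flags the compound as non-specific, limit read from the data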;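 note: p53-null SaOS-2 cells with luciferase driven by a doxycycline-inducible promoter; compound on cells about two nights before reading with doxycycline added after day one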
# Starred values were filed as active, the others as inactive; i = inactive; ? = inconclusive; / = no result given.
SMILES,Mdm2 MdmX PPI,Gli-Sufu block,CSC inhib,Jurkat NFkB inh,697 NFkB inh,aSyn 5UTR inh,697 NFkB conf,Mdm2 MdmX conf,FLuc counter
COC(=O)c1cscc1S(=O)(=O)Cc1ccccc1,1.4,-1.2,-19.7,11.4,9.3,-5.2,/,/,/
COCCn1c(=O)[nH]c(=O)c2cc(C(=O)c3cc(Cl)ccc3O)cnc21,20.2,0.0,-5.4,9.2,13.7,-4.7,/,/,/
O=C(c1cccs1)N(Cc1nc2sc3c(c2c(=O)[nH]1)CCCC3)C1CCCC1,86.6*,-1.0,0.5,-15.3,-323.7,-14.1,-299.9,82.0*,37.9*
COc1ccc(-c2cc(-c3ccccc3)c(C#N)c(S(C)=O)n2)cc1 (stereo not drawn),81.0*,-11.9,24.4,0.6,37.1*,16.9,11.8,20.9,/
Cc1cc(F)ccc1S(=O)(=O)Nc1ccccc1C(=O)Nc1ncn[nH]1,10.1,-29.4,6.2,1.0,-11.7,20.4,/,/,/
O=C(Nc1cccc(Cl)c1)c1ccccc1,-23.8,-26.4,7.9,-79.5,-76.6,/,/,/,/
O=C(Nc1nc2ccc3ccccc3c2s1)c1ccc(N2CCCCC2)c([N+](=O)[O-])c1,18.0,-1.8,-14.0,22.6,-46.7,8.4,/,/,/
O=C(Nc1cccc(S(=O)(=O)N2CCCCC2)c1)c1ccc(S(=O)(=O)C(F)F)cc1,28.8,6.2,-14.3,16.9,-3.8,-13.7,/,/,/
COc1ccccc1/C=C1\SC(=S)N(CC(=O)Nc2nnc(C)s2)C1=O,93.5*,/,95.8*,0.8,71.6*,42.1,2.9,-6.0,/
O=c1c2ccccc2sc2ccc(C#CC3(O)CCCCC3)cc12,93.7*,83.0*,-5.8,43.6,39.7*,103.8*,16.4,93.5*,25.4
COc1ccccc1NC(=O)C(C)OC(=O)/C=C/c1ccc2ccccc2n1 (stereo not drawn),12.0,-23.6,-2.1,17.8,11.1,-56.8,/,/,/
COc1cc(OC)nc(Oc2ccccc2C(=O)Oc2ccc(Cl)cc2)n1,24.2,9.5,1.5,-7.5,4.4,-20.1,/,/,/
CCN1C(=C(C#N)C#N)C=Cc2cc(C)ccc21,4.7,1.4,-8.1,27.0,14.6,-16.9,/,/,/
Cc1cc2ccccn2c1C(=O)c1ccc(NN)c([N+](=O)[O-])c1,61.7*,-0.6,-7.7,19.4,45.4*,-4.6,42.1*,28.1,/
COc1ccc(-c2cc(C(=O)N(C)Cc3ccc(F)cc3)c3ccccc3n2)cc1OC,29.4,12.3,12.4,-1.0,-3.0,15.8,/,/,/
CCCCn1c(=O)[nH]c(=O)c2c1nc(-c1ccc(CC)c([N+](=O)[O-])c1)n2C,5.1,/,-13.9,1.7,-7.9,5.8,/,/,/
NS(=O)(=O)c1ccc(N=Nc2ccc(O)c3ncccc23)cc1,61.9*,49.0,49.9,14.3,-388.0,63.7*,-255.2,52.1*,47.6*
Cc1ccc(C(=O)O/N=C(\N)c2ccccc2)c(Cl)c1,80.2*,3.0,-7.7,-49.7,-342.7,85.1*,-354.4,58.4*,119.9*
CNC(=O)c1cc(Oc2ccc(NC(=O)Nc3ccc(Cl)c(C(F)(F)F)c3)cc2)ccn1,97.1*,-2.1,124.1*,28.7,62.5*,/,59.5*,88.7*,52.2*
CC1(C)Cc2c(sc(NC(=O)c3ccccc3)c2C(=O)O)CO1,-25.9,-47.1,3.9,-12.5,-54.5,-73.6,/,/,/
CC(=S)c1c(C)cc2cc(C)ccn12,-9.2,8.4,9.1,-8.5,-5.3,-2.6,/,/,/
CC(/C=N/NC(=O)c1n[nH]c2c1CCC2)=C\c1ccccc1,10.9,-0.7,47.7,30.6,-55.5,28.8,/,/,/
O=C(NC(Cc1c[nH]c2ccccc12)C(=O)Nc1ccc(OC(F)(F)F)cc1)c1cccs1 (stereo not drawn),93.0*,7.8,51.5,-64.7,i,10.1,8.4,93.5*,25.7
Cc1cc(C(=O)Cn2nnc3ccccc3c2=O)c(C)n1-c1ccccc1F,85.1*,-2.5,43.9,-117.5,i,?,i,78.3*,103.4*

# Source: PubChem BioAssay (several laboratories)
